PubChem BioAssay (Tox21)
Inconclusive results are not listed. Where a call stands in place of a potency, no number is given. The source made the active and inactive calls. Calls follow the shape of the dose curve; as a rule, active = well fitted cell-killing curve with a large enough effect in the repeat runs; inconclusive = weak or mixed curves, or effect the other way; inactive = no such curve, though single readings can be large or run the other way.

Assay: qHTS assay to identify small molecule agonists of the RXR signaling pathway - cell viability counter screen (AID 1159529);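 also: HEK 293T cells carrying an RXR-alpha UAS beta-lactamase reporter; nearly all actives have a fitted effect of over 50% in size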
Details: RXR-alpha-bla HEK293T viability, CellTiter-Glo, 16 h; series mostly up to 76.8 µM
Method in brief: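 Viability read-out for the RXR-alpha agonist qHTS: luminescent CellTiter-Glo signal after 30 min at RT. HEK 293T bla reporter cells, 2% charcoal-stripped FBS, 16 hr compound incubation; tetraoctyl ammonium bromide as cytotoxic control.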

Row | Compound | Potency | activity change, negative = cytotoxicity
1 | CC(C)c1ccccc1C(C)C | inactive | –
2 | Cc1cc(C)c(S(=O)(=O)O)cc1N=Nc1cc(S(=O)(=O)O)c2ccccc2c1O | inactive | –
3 | CNS(=O)(=O)Cc1ccc2[nH]cc(CCN(C)C)c2c1 | inactive | –
4 | CC(=O)SCc1ccco1 | inactive | –
5 | CC(=O)[C@@]1(O)CC[C@H]2[C@@H]3C[C@H](C)C4=CC(=O)CC[C@]4(C)[C@H]3CC[C@@]21C | inactive | –
6 | CC1(C)[C@H]2CC[C@]1(C)[C@H](O)C2 | inactive | –
7 | Cc1cc(NC(=O)C(=O)O)cc(C)c1Oc1ccc(O)c2c1CCC2 | inactive | –
8 | NCc1ccccc1 | inactive | –
9 | CCOC(=S)SSC(=S)OCC | inactive | –
10 | CCCC[C@H]1CN(CC2CCOCC2)C(=O)OC12CCN(C1(C)CCN(C(=O)c3c(C)ncnc3C)CC1)CC2 | inactive | –
11 | Cc1ccc(C(N)=O)cc1N | inactive | –
12 | C=CC(=O)OCCOC(=O)CCC(=O)O | inactive | –
13 | Cn1c(NCCN(CCO)CCCc2ccc([N+](=O)[O-])cc2)cc(=O)n(C)c1=O | inactive | –
14 | Oc1ccc(C(O)CNCCCCCCNCC(O)c2ccc(O)c(O)c2)cc1O (stereo not given) | inactive | –
15 | CC(=O)N(CC(=O)N(C)C)c1ccccc1 | inactive | –
16 | CCOC(=O)CC(C)C | inactive | –
17 | CC(C)(C)c1ccc(S)cc1 | inactive | –
18 | COc1cc(C(C)(C)C)c(O)c(C(C)(C)C)c1 | inactive | –
19 | CC(=O)O[C@H]1C[C@@H]2CC[C@@H]3[C@H](CC[C@@]4(C)[C@H]3C[C@H]([N+]3(C)CCCCC3)[C@@H]4OC(C)=O)[C@@]2(C)C[C@@H]1N1CCCCC1 | inactive | –
20 | CCCCCCCCCCCCCCCCCBr | – | -2.08% [at 15.8 µM] (inactive)
